High-throughput results (PubChem BioAssay)
Sampled rows, rich in hits. Any-hit rate of the full collection: about 1.8%.
IkB signaling = IkB pathway inhibition in ABC-DLBCL cells; ABC-DLBCL IkBa-CBG/CBR dual luciferase ratio, 4 h; response scale: scaled: untreated 0%, proteasome inhibitor 100%; Potency, µM (series often up to 57.1 µM); 110,000 tested, 0.04% active; active means well fitted curve in the direction sought with a large enough effect in the signal ratio, not every such curve was filed as active; inconclusive means small, poorly fitted or top-dose-only effect, or a change in a side signal; the % refers to the signal ratio;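 further: the direction sought is a rising ratio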
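Luminescence ratio of IκBα-fused green versus native red beetle luciferase in OCI-Ly3 cells, 4 h post-doxycycline with compound; red signal alone, scaled from basal (0%) to zero light (-100%), flagged nonspecific or cytotoxic effects.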
p53ts 32C tox = p53ts cell cytotoxicity, permissive temperature; H1299-p53A138V at 32C, ATP luminescence viability, 24 h; Potency, µM (doses to about 46.1 µM), actives largely listed as cytotoxic; 130,000 tested, 0.93% active; further: nearly all actives have a fitted effect of over 55% in size
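Viability by ATPlite luminescence after 24 h compound treatment (up to 46 uM) at the permissive 32C. Cells are H1299 carrying p53 A138V. Scale runs from DMSO basal to 100 uM tamoxifen as full kill; AC50 from Hill fits.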
Imprint erasure = genomic imprint erasure induction | Potency, µM (titrated, usually from 60.7 µM), usual class: activators | mouse ES Peg3-LacZ reporter, beta-gal luminescence, 40 h | 110,000 tested, 0.02% active | AID 1948
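Imprint erasure is scored as LacZ activity from the silenced maternal Peg3 allele in feeder-free female ES cells cultured 40 h with LIF. Luminescence is normalized to in-plate negative controls and fitted to the Hill equation.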
p53ts 39C kill = cytotoxicity in p53ts cells at nonpermissive temperature. H1299-p53A138V viability at 39C, ATP luminescence, 24 h. Potency, µM (highest dose often 46.1 µM), hits mostly cytotoxic. 130,000 tested, 1.5% active; further: nearly all actives have a fitted effect of over 55% in size
A number is an active result; ! = not confirmed by another sample; [ ] = another dose, or the depositor's remark. Unless noted, the call rests on the fitted dose curve; in most records, active means well fitted curve in the direction sought with a large enough effect; inconclusive means small, poorly fitted or top-dose-only effect, or another doubt; inactive means no such curve, though single readings can be large; an effect the other way counts as inactive or inconclusive.

For COc1ccc([C@@H]2CC(=O)c3c(O)cc(O[C@@H]4O[C@@H](CO[C@@H]5O[C@@H](C)[C@@H](O)[C@@H](O)[C@H]5O)[C@@H](O)[C@@H](O)[C@H]4O)cc3O2)cc1O the results were IkB signaling inactive[11.4 µM].
Screening CC1=C(\C=C/C(C)=C/C=C\C(C)=C\C(=O)O)C(C)(C)CCC1 returned IkB signaling inconclusive, p53ts 32C tox inactive, Imprint erasure inactive and p53ts 39C kill inactive.
Cc1cc(C)c(-c2n[nH]c3c2C(c2ccccc2F)N(Cc2ccco2)C3=O)c(O)c1 (stereo not drawn) was read as IkB signaling inconclusive, p53ts 32C tox inactive, Imprint erasure inactive[10.9 µM] and p53ts 39C kill 16µM.
COC(=O)[C@@]1(Cc2ccc(OC)cc2)[C@H]2c3cc(C(=O)N4CCCC4)n(CCc4c[nH]c5ccc(O)cc45)c3C[C@H]2CN1C(=O)c1ccccc1 was read as p53ts 32C tox inactive, Imprint erasure inactive and p53ts 39C kill inactive.
For Cc1cccc(-n2ncc3c(N4CCCCCC4)ncnc32)c1 the results were IkB signaling inconclusive, p53ts 32C tox inconclusive, Imprint erasure inactive[10.9 µM] and p53ts 39C kill 4µM.
N#C[C@@H](Cc1ccc(O)c(O)c1)C(=O)N1CCc2ccccc21 was read as IkB signaling inactive, p53ts 32C tox inactive and p53ts 39C kill inactive.
For Cc1ccc(Cl)cc1-n1ncc2c(N3CCN(Cc4ccccc4)CC3)ncnc21 the results were IkB signaling inconclusive, p53ts 32C tox 16µM, Imprint erasure inactive[10.9 µM] and p53ts 39C kill 20µM.
Screening CCOc1ccccc1N1CCN(Cc2cccc(OC)c2O)CC1 returned IkB signaling inconclusive, p53ts 32C tox inactive, Imprint erasure inactive and p53ts 39C kill inactive.
For O=S(=O)(Nc1cccc(-c2ccc(N3CCCCC3)nn2)c1)c1cccs1 the results were IkB signaling inactive, p53ts 32C tox 10µM, Imprint erasure inactive[10.9 µM] and p53ts 39C kill 6.3µM.
`COc1ccc(C(=O)/C=C/c2cn(CC(O)CN(CC(C)C)CC(C)C)c3ccccc23)cc1` (stereo not drawn) gave IkB signaling inactive, p53ts 32C tox inactive, Imprint erasure inactive[10.9 µM] and p53ts 39C kill inactive.
`N=c1n(CCO)c2ccccc2n1CCOc1ccc(Cl)cc1Cl` gave IkB signaling inconclusive, p53ts 32C tox inconclusive, Imprint erasure inactive and p53ts 39C kill 13µM.
COc1ccc(/C=N/NC(=O)c2cc(-c3ccc(Cl)cc3)n[nH]2)cc1OC was read as p53ts 32C tox inactive and p53ts 39C kill inactive.
For CC(C)c1c(O)ccc2c1CCC1[C@@](C)(CO)CCC[C@@]21C (stereo partly drawn) the results were p53ts 32C tox inactive, Imprint erasure inactive and p53ts 39C kill inactive.
CCOc1ccccc1NC(=O)c1ccc2c(Cl)c3c(nc2c1)CCC3 was read as IkB signaling inconclusive, p53ts 32C tox inconclusive, Imprint erasure inactive[10.9 µM] and p53ts 39C kill 4µM.
For CN(C)CCCN1c2ccccc2Sc2ccc(Cl)cc21 the results were IkB signaling inactive, p53ts 32C tox inconclusive, Imprint erasure inactive and p53ts 39C kill 10µM!.
O=C1CS(=O)(=O)C2(C(=O)N(Cc3cccc(F)c3)c3ccccc32)N1c1ccccc1 (stereo not drawn) was read as IkB signaling inconclusive, p53ts 32C tox inactive, Imprint erasure inactive[10.9 µM] and p53ts 39C kill inactive.
Screening COc1nc(C)ccc1-c1noc(-c2ccccn2)n1 returned IkB signaling inactive, p53ts 32C tox 10µM, Imprint erasure inactive and p53ts 39C kill 10µM.
Screening c1ccc(-c2ccc(-c3ccccn3)nn2)nc1 returned IkB signaling inconclusive, p53ts 32C tox 13µM, Imprint erasure inactive and p53ts 39C kill 10µM.
Screening CCN(CCCNC(=O)c1cc2c(=O)n(C)c3ccccc3c2s1)Cc1ccccc1 returned IkB signaling inconclusive, p53ts 32C tox inactive, Imprint erasure inactive[10.9 µM] and p53ts 39C kill 12.6µM.
`CC(NC(=O)Cn1c(-c2cccs2)cc2cc(F)ccc21)c1ccccc1` (stereo not drawn) gave p53ts 32C tox inactive.
For O=C(Nc1ccc(F)cc1)c1ncn(-c2ccccc2)n1 the results were IkB signaling inconclusive, p53ts 32C tox inconclusive, Imprint erasure inactive[10.9 µM] and p53ts 39C kill 15.8µM.
Screening Cc1ccc2scc(N3CCCC(C)C3)c(=O)c2c1 (stereo not drawn) returned IkB signaling inconclusive, p53ts 32C tox 13µM, Imprint erasure inactive[10.9 µM] and p53ts 39C kill inconclusive.
For Cc1ccccc1NC(=O)CSc1nc2ccccc2c2nc(CCn3c(C)nc4ccccc43)nn12 the results were IkB signaling inactive, p53ts 32C tox inactive, Imprint erasure inactive[10.9 µM] and p53ts 39C kill inactive.
For CCOc1ccc2c(c1)c(=O)c(C(=O)c1ccc3c(c1)OCO3)cn2Cc1cccc(F)c1 the results were IkB signaling inconclusive, p53ts 32C tox inactive, Imprint erasure inactive[10.9 µM] and p53ts 39C kill inactive.
`Cc1ccc(-c2nc3ccccc3[nH]2)s1` gave IkB signaling inconclusive, p53ts 32C tox 13µM, Imprint erasure inactive and p53ts 39C kill 13µM.
`O=C(Cc1ccc(F)cc1)NCCc1csc(-c2ccc(C(F)(F)F)cc2)n1` gave IkB signaling inactive, p53ts 32C tox inactive, Imprint erasure inactive[10.9 µM] and p53ts 39C kill 20µM.
CCOc1cc(C(=O)CSc2nnc(CNc3ccc(Cl)cc3)o2)ccc1NC(=O)CC was read as IkB signaling inactive, p53ts 32C tox 16µM and p53ts 39C kill 16µM.
CN(C)c1ccc(-c2cncnc2N(C)Cc2ccco2)cc1 was read as IkB signaling inactive[11.4 µM], p53ts 32C tox inactive, Imprint erasure inactive and p53ts 39C kill inactive.
Screening C=C(CC1([C@@H](NP(=O)(c2ccccc2)c2ccccc2)[C@H]2C[C@@H]2CCCC)CC1)c1ccccc1 returned p53ts 32C tox inactive, Imprint erasure inactive and p53ts 39C kill 25µM.
Screening CCCCc1ccc(-n2nc3cc(C)c(NC(=O)c4ccc(C#N)cc4F)cc3n2)cc1 returned IkB signaling inactive, p53ts 32C tox inactive, Imprint erasure inactive[10.9 µM] and p53ts 39C kill inactive.
`CCN(c1ncnc2c1cnn2-c1cccc(Cl)c1)C1CCCCC1` gave IkB signaling inactive, p53ts 32C tox inconclusive, Imprint erasure inactive[10.9 µM] and p53ts 39C kill inconclusive.
`COc1ccccc1-c1noc(-c2ccc(NC(C)C)c([N+](=O)[O-])c2)n1` gave IkB signaling inactive, p53ts 32C tox inactive, Imprint erasure inactive[10.9 µM] and p53ts 39C kill inactive.
O=C(O)c1cc(C(=O)O)nc(C(=O)O)c1 was read as IkB signaling inactive[11.4 µM], p53ts 32C tox inactive[9.22 µM], Imprint erasure inactive[10.9 µM] and p53ts 39C kill inactive[9.22 µM].
`CC(C)(C)OC(=O)N1CCC(c2c(C(=O)NCc3ccccc3)cnn2-c2cccc(F)c2)CC1` gave IkB signaling inconclusive, p53ts 32C tox inactive, Imprint erasure inactive[10.9 µM] and p53ts 39C kill inactive.
